The full list was thinned out, with the strongest signals kept by preference.
Assays:
Assay in all cases: glycan array binding signal (z-score within array); higher = stronger binding
Details in all cases: glycan notation: IUPAC condensed, linker removed
[1] = molecular target: GlcNAc(a1-4)Gal(b1-4)GlcNAc(b1-3)Gal(b1-4)GlcNAc
Method in brief: (§1)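 Negative Z-scores can be read as non-binding. The Z-score is calculated within each array and then averaged across arrays of one protein sequence at different concentrations or buffers and across linkers. Arrays, 3228 in all, were curated from the Consortium for Functional Glycomics database and kept only where the protein sequence was available.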

[2] = molecular target: GlcNAc(a1-4)Gal(b1-4)GlcNAc(b1-3)Gal(b1-4)[Fuc(a1-3)]GlcNAc(b1-3)Gal(b1-4)[Fuc(a1-3)]GlcNAc
Method in brief: as §1

[3] = molecular target: GlcNAc(b1-2)Man(a1-3)[GlcNAc(b1-4)][GlcNAc(b1-2)Man(a1-6)]Man(b1-4)GlcNAc(b1-4)[Fuc(a1-6)]GlcNAc
Method in brief: as §1

[4] = molecular target: GlcNAc(b1-3)Gal(b1-3)GalNAc
Method in brief: as §1

[5] = molecular target: GlcNAc(b1-3)Gal(b1-4)GlcNAc(b1-2)Man(a1-3)[GlcNAc(b1-3)Gal(b1-4)GlcNAc(b1-2)Man(a1-6)]Man(b1-4)GlcNAc(b1-4)GlcNAc
Method in brief: as §1

[6] = molecular target: GlcNAc(b1-3)Gal(b1-4)GlcNAc(b1-3)Gal(b1-4)GlcNAc(b1-2)Man(a1-3)[GlcNAc(b1-3)Gal(b1-4)GlcNAc(b1-3)Gal(b1-4)GlcNAc(b1-2)Man(a1-6)]Man(b1-4)GlcNAc(b1-4)[Fuc(a1-6)]GlcNAc
Method in brief: as §1

[7] = molecular target: GlcNAc(b1-3)Gal(b1-4)GlcNAc(b1-3)Gal(b1-4)GlcNAc(b1-2)[GlcNAc(b1-3)Gal(b1-4)GlcNAc(b1-3)Gal(b1-4)GlcNAc(b1-6)]Man(a1-6)[GlcNAc(b1-3)Gal(b1-4)GlcNAc(b1-3)Gal(b1-4)GlcNAc(b1-2)Man(a1-3)]Man(b1-4)GlcNAc(b1-4)[Fuc(a1-6)]GlcNAc
Method in brief: as §1

[8] = molecular target: GlcNAc(b1-3)Gal(b1-4)GlcNAc(b1-3)Gal(b1-4)GlcNAc(b1-3)Gal(b1-4)GlcNAc(b1-2)[GlcNAc(b1-3)Gal(b1-4)GlcNAc(b1-3)Gal(b1-4)GlcNAc(b1-3)Gal(b1-4)GlcNAc(b1-6)]Man(a1-6)[GlcNAc(b1-3)Gal(b1-4)GlcNAc(b1-3)Gal(b1-4)GlcNAc(b1-3)Gal(b1-4)GlcNAc(b1-2)Man(a1-3)]Man(b1-4)GlcNAc(b1-4)[Fuc(a1-6)]GlcNAc
Method in brief: as §1

[9] = molecular target: GlcNAc(b1-3)Gal(b1-4)GlcNAc(b1-6)[Gal(b1-3)]GalNAc
Method in brief: as §1

[10] = molecular target: GlcNAc(b1-3)[GlcNAc(b1-4)][GlcNAc(b1-6)]GlcNAc
Method in brief: as §1

[11] = molecular target: GlcNAc(b1-4)Gal(b1-4)GlcNAc
Method in brief: as §1

Kdn(a2-6)Gal(b1-4)GlcNAc = molecular target: Kdn(a2-6)Gal(b1-4)GlcNAc
Method in brief: as §1

[12] = molecular target: Man(a1-2)Man(a1-3)[Man(a1-2)Man(a1-6)]Man(a1-6)[Man(a1-2)Man(a1-2)Man(a1-3)]Man(b1-4)GlcNAc(b1-4)GlcNAc
Method in brief: as §1

[13] = molecular target: Man(a1-2)Man(a1-6)[Man(a1-3)]Man(a1-6)[Man(a1-2)Man(a1-2)Man(a1-3)]Man(b1-4)GlcNAc(b1-4)GlcNAc
Method in brief: as §1

[14] = molecular target: Man(a1-3)[Man(a1-6)]Man(a1-6)[Man(a1-3)]Man
Method in brief: as §1

[15] = molecular target: Neu5Ac(a2-3)Gal(b1-3)GlcNAc(b1-3)Gal(b1-4)GlcNAc
Method in brief: as §1

[16] = molecular target: Neu5Ac(a2-3)Gal(b1-4)GlcNAc(b1-3)Gal
Method in brief: as §1

[17] = molecular target: Neu5Ac(a2-3)Gal(b1-4)GlcNAc(b1-3)Gal(b1-4)GlcNAc(b1-6)[Gal(b1-3)]GalNAc
Method in brief: as §1

[18] = molecular target: Neu5Ac(a2-3)Gal(b1-4)[Fuc(a1-3)]GlcNAc(b1-3)GalNAc
Method in brief: as §1

[19] = molecular target: Neu5Ac(a2-3)Gal(b1-4)[Fuc(a1-3)]GlcNAc(b1-6)[Gal(b1-3)]GalNAc
Method in brief: as §1

Neu5Ac(a2-6)Gal(b1-4)Glc = molecular target: Neu5Ac(a2-6)Gal(b1-4)Glc
Method in brief: as §1

[20] = molecular target: Neu5Ac(a2-6)Gal(b1-4)GlcNAc(b1-2)Man(a1-3)[Neu5Ac(a2-3)Gal(b1-4)GlcNAc(b1-2)Man(a1-6)]Man(b1-4)GlcNAc(b1-4)GlcNAc
Method in brief: as §1

[21] = molecular target: Neu5Ac(a2-6)Gal(b1-4)GlcNAc(b1-3)Gal(b1-4)GlcNAc(b1-3)[Neu5Ac(a2-6)Gal(b1-4)GlcNAc(b1-3)Gal(b1-4)GlcNAc(b1-6)]GalNAc
Method in brief: as §1

[22] = molecular target: Neu5Gc(a2-3)Gal(b1-4)GlcNAc(b1-3)Gal(b1-4)GlcNAc(b1-2)Man(a1-3)[Neu5Gc(a2-3)Gal(b1-4)GlcNAc(b1-3)Gal(b1-4)GlcNAc(b1-2)Man(a1-6)]Man(b1-4)GlcNAc(b1-4)GlcNAc
Method in brief: as §1

B1: BT4246 (Bacteroides thetaiotaomicron), Q89ZX5 (protein)
chain: MGSSHHHHHHENLYFQGHMASDYLDVVPPEQPNIDDAMSSPTRALGFLYSCYGGVSTDLPSAYLGEINSTTDEYVLPYSWNTDGYWGAYAFNTASSTNQDWLWGTTYQYIGQCYLFLQKLENAGSDIASDAEKEQWRAECQFLVAYYHFATLRRYGPIPITDSYIPMDTPTSEYNGRFHFDYCVDWIANQLDEAAKVLPANRTVTNEWGRATSTIAKAVKARLLLYAASPLWNGSFPYPNWQNENFETPGYGKALVSNTYDKSKWERALAACQEALTLATTSGDRELYDDDEYYSRQSLNLPFVPGVADVEDNKEFLKNVMKMRYAVSTRESEGNKEIIWGLSNQFDFYSRYPLRILKKSDGTWHAGYSGVSPTLYTFEHFYTANGKLPEKDLDFTPSSEWFESAGISSREDIIKLNVGREPRFYAWMAFDGGDYGTKFAAGSPLKLEMRNSEMHGYNPSLFNRDHSVTGFLTQKFVDPVTEFYTAGGSTSGTSAPTILFRLAELYLNVAECHAALGNTQEAIDALNPVRERAGIPKLTLADITNNMTIKDWVHNERFVELWNEGHRFFDVRRWAEGAKYFGANKREGLNAEVQSPTFEEFNKRTTVDAPYVWENRMYLNPVFYNEVYKNPQMVQAPGY
For B1, the “glycan array binding signal (z-score)” value [1] was -0.394, the “glycan array binding signal (z-score)” value [2] was 3.11 and the “glycan array binding signal (z-score)” value [3] was 2.52. The “glycan array binding signal (z-score)” value [4] was -0.081, the “glycan array binding signal (z-score)” value [5] was 0.802 and the “glycan array binding signal (z-score)” value [6] was -0.16. The “glycan array binding signal (z-score)” value [7] was 1.52, the “glycan array binding signal (z-score)” value [8] was 0.637 and the “glycan array binding signal (z-score)” value [9] was -0.339. For the same binder, the “glycan array binding signal (z-score)” value [10] was -0.635, the “glycan array binding signal (z-score)” value [11] was -0.482 and the “glycan array binding signal (z-score)” value (Kdn(a2-6)Gal(b1-4)GlcNAc) was 1.42. For the same binder, the “glycan array binding signal (z-score)” value [12] was -0.169, the “glycan array binding signal (z-score)” value [13] was 1.59 and the “glycan array binding signal (z-score)” value [14] was 3.62. For the same binder, the “glycan array binding signal (z-score)” value [15] was 1.07, the “glycan array binding signal (z-score)” value [16] was -0.929 and the “glycan array binding signal (z-score)” value [17] was 0.439. For the same binder, the “glycan array binding signal (z-score)” value [18] was 4.68, the “glycan array binding signal (z-score)” value [19] was 2.47 and the “glycan array binding signal (z-score)” value (Neu5Ac(a2-6)Gal(b1-4)Glc) was -0.168. For the same binder, the “glycan array binding signal (z-score)” value [20] was -0.62, the “glycan array binding signal (z-score)” value [21] was 3.02 and the “glycan array binding signal (z-score)” value [22] was 2.77.
